Measurements published in PubChem BioAssay.
Calls of active or inactive are those of the source.

Key:
[1] = tested on: PRMT1 (protein arginine N-methyltransferase 1); test: small molecules binding arginine methyltransferase PRMT1 – biochemical, small-molecule microarray, 635 nm fluorescence, primary screen (AID 1088); details: higher = more signal;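 note: binding of Prmt1 protein to compounds spotted on small-molecule microarray slides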
[2] = growth effects on S. cerevisiae YJM789 – YJM789 clinical isolate, OD600, 24 h, basal, primary screen (AID 1089); details: higher = more signal, called active from +8 up or from −8 down;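 note: growth of clinical yeast isolate S. cerevisiae YJM 789 seeded 1000 cells per well; test concentration not given here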
[3] = S. pombe growth modifiers, basal conditions – strain 972, OD600, 24 h, no modulator, primary screen (AID 1090);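 note: basal condition with compound alone and no growth modifier present; test concentration not given here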; details: S. pombe 972 growth, higher = more signal, called active from +8 up or from −8 down
[4] = budding yeast growth modifiers under rapamycin – strain BY4716, OD600, 96 h, primary screen (AID 1091); note: test concentration not given here; details: S. cerevisiae BY4716 + rapamycin, higher = more signal, called active from +8 up or from −8 down
[5] = target: Torsin-1A-interacting protein 2 (Homo sapiens) (UniProt Q8NFQ8); test: small molecules binding lysate-expressed LULL1 – cell lysate, human LULL1 lysate, 635/667 nm fluorescence, primary screen (AID 1092); details: small-molecule microarray, hLULL1 lysate binding, 635 nm fluorescence; higher = more signal;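 note: probe is lysate of COS7 cells overexpressing human LULL1; score merges per-feature 667 nm fluorescence with signal-to-noise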
[6] = optical density change of DRC41 E. coli – strain DRC41, OD650, 24 h, E. coli filamentation project, primary screen (AID 1093);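 note: MC1000 strain lacking acrAB efflux and sulA so SOS filamentation is blocked; test concentration not given here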; details: E. coli DRC41 growth, higher = more signal, called active from +8 up or from −8 down
[7] = probe aLefty2 binding to arrayed compounds – biochemical, biotinylated probe, 635/667 nm fluorescence, primary screen (AID 1094); details: small-molecule microarray, higher = more signal;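 note: score merges spot fluorescence near 667 nm with spot signal-to-noise ratio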
[8] = tested on: Noggin (protein binding on small-molecule microarray); test: small molecules binding Noggin protein – biochemical, 635/667 nm fluorescence, primary screen (AID 1095); details: 635 nm fluorescence, higher = more signal;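 note: score merges 667 nm feature fluorescence with signal to noise over triplicate slides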
[9] = target: Neurogenic locus notch homolog protein 3 (Homo sapiens) (UniProt Q9UM47); test: small molecules binding NOTCH3 protein – biochemical, 635/667 nm fluorescence, primary screen (AID 1096); details: small-molecule microarray, 635 nm fluorescence, higher = more signal
[10] = probe aEGFR binding to arrayed compounds – biochemical, biotinylated probe, 635/667 nm fluorescence, primary screen (AID 1097); details: small-molecule microarray, higher = more signal;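 note: probe is a biotinylated anti-EGFR antibody binding compounds printed on slides; score combines fluorescence near 667 nm and signal to noise of each spot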
[11] = tested on: Plasmodium falciparum Sir2 (PF13_0152, Sir2A); test: Plasmodium falciparum Sir2A binding compounds – biochemical, small-molecule microarray, 635 nm fluorescence, primary screen (AID 1098); details: fluorescence 635 nm, higher = more signal;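 note: score merges spot fluorescence intensity with its signal-to-noise ratio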
[12] = probe aDKK1 binding to arrayed compounds – biochemical, biotinylated probe, 635/667 nm fluorescence, primary screen (AID 1099); details: small-molecule microarray, higher = more signal;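 note: score merges 667nm spot fluorescence with signal to noise across triplicate slides; reference of the scale not given here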
[13] = probe aCHRDL2 binding to arrayed compounds – biochemical, biotinylated probe, 635/667 nm fluorescence, primary screen (AID 1100); details: small-molecule microarray, higher = more signal
[14] = change in splice reporter luminescence, either direction, cell-based, HEK293, spliceosome inhibition project, primary screen (AID 1101); details: HEK293 splicing luciferase reporter, 24 h, higher = more signal, called active from +8 up or from −8 down;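 note: HEK293 cells carrying a splicing-competent luciferase reporter gene; test concentration not given here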
[15] = target: Fibroblast growth factor 10 (Homo sapiens) (UniProt O15520); test: compounds binding fibroblast growth factor 10 – biochemical, small-molecule microarray, 635 nm fluorescence, primary screen (AID 1102); details: FGF10 binding, fluorescence 635 nm, higher = more signal
[16] = tested on: glycogen synthase kinase-3 (GSK3A per assay name; protocol says GSK3B); test: compounds binding glycogen synthase kinase-3 – biochemical, small-molecule microarray, 635 nm fluorescence, GSK3A, primary screen (AID 1103); details: fluorescence 635 nm, higher = more signal; note: the record names both GSK3A and GSK3B
[17] = target: Epidermal growth factor receptor (Homo sapiens) (UniProt P00533); test: compounds binding epidermal growth factor receptor – biochemical, small-molecule microarray, 635 nm fluorescence, primary screen (AID 1104); details: EGFR binding, higher = more signal;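 note: score merges 667 nm emission intensity with spot signal to noise over triplicate slides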
[18] = target: Follistatin-related protein 3 (Homo sapiens) (UniProt O95633); test: compounds binding follistatin-related protein 3 – biochemical, small-molecule microarray, 635 nm fluorescence, primary screen (AID 1105); details: FSTL3 binding, higher = more signal;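 note: score merges emission near 667 nm and signal to noise per printed spot across three slides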
[19] = target: Dickkopf-related protein 1 (Homo sapiens) (UniProt O94907); test: small molecules binding DKK1 protein – biochemical, small-molecule microarray, 635 nm fluorescence scan, primary screen (AID 1106); details: higher = more signal;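 note: score merges emission near 667 nm with signal to noise over three replicate slides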
[20] = tested on: Inhibin beta A chain (activin A); test: small molecules binding activin A – biochemical, small-molecule microarray, 635 nm fluorescence scan, primary screen (AID 1107); details: INHBA, higher = more signal;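 note: mouse activin A protein probed at 4.33 µg/mL on printed slides; score merges bound-protein fluorescence near 667 nm with spot signal-to-noise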

Epidermal growth factor receptor (Homo sapiens), sequence (P00533 whole entry, looked up): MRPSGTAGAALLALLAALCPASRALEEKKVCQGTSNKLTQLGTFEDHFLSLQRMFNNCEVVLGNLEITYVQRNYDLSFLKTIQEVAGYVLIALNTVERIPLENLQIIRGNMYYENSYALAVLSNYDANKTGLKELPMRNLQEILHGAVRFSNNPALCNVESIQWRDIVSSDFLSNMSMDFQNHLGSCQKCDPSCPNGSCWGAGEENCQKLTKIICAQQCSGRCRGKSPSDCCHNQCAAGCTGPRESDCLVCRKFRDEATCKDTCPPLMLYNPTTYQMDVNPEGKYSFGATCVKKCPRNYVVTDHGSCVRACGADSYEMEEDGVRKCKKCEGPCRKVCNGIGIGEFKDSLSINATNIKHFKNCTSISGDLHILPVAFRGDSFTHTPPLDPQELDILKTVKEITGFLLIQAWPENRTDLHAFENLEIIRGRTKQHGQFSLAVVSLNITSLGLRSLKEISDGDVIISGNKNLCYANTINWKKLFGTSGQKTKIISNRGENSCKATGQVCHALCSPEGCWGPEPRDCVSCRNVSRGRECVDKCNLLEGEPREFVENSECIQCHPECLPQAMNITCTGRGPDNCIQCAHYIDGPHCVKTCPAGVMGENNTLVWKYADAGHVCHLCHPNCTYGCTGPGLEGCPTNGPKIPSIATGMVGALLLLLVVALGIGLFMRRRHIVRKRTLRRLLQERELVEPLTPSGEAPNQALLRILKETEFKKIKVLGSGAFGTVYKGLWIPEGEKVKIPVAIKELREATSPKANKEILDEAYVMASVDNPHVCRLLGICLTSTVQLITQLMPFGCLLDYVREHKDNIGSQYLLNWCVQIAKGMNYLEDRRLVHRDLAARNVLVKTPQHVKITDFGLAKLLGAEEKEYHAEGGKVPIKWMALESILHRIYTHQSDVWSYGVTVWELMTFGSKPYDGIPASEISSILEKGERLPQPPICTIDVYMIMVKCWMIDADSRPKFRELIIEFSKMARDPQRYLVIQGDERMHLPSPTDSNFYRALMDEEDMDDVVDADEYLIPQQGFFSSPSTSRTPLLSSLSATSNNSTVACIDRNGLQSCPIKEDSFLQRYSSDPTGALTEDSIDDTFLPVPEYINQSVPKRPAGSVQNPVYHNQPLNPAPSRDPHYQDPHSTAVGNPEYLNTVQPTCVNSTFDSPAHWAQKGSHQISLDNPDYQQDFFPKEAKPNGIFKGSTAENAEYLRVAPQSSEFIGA
Dickkopf-related protein 1 (Homo sapiens), sequence (O94907 whole entry, looked up): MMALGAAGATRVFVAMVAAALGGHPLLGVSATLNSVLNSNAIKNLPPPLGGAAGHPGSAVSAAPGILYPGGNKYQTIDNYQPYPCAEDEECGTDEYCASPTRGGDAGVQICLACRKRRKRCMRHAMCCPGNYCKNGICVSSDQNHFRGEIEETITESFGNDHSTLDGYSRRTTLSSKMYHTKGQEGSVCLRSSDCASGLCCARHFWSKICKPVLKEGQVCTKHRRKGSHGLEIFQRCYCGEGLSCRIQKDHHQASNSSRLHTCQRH
Follistatin-related protein 3 (Homo sapiens), sequence (O95633 whole entry, looked up): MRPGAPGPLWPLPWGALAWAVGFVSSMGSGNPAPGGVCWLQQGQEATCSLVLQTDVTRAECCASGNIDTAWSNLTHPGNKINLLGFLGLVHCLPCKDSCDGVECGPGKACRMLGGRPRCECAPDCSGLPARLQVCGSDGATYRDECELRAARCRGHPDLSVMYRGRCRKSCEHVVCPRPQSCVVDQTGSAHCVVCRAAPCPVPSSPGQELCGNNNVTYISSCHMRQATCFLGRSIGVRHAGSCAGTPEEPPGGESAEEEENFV
Fibroblast growth factor 10 (Homo sapiens), sequence (O15520 whole entry, looked up): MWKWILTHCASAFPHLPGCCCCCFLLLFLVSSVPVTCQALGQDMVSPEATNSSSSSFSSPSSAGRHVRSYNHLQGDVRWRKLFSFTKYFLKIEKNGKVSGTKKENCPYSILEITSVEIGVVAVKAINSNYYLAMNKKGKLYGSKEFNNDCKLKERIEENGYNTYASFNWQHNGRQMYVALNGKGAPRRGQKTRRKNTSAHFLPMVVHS
Neurogenic locus notch homolog protein 3 (Homo sapiens), sequence (Q9UM47 whole entry, looked up): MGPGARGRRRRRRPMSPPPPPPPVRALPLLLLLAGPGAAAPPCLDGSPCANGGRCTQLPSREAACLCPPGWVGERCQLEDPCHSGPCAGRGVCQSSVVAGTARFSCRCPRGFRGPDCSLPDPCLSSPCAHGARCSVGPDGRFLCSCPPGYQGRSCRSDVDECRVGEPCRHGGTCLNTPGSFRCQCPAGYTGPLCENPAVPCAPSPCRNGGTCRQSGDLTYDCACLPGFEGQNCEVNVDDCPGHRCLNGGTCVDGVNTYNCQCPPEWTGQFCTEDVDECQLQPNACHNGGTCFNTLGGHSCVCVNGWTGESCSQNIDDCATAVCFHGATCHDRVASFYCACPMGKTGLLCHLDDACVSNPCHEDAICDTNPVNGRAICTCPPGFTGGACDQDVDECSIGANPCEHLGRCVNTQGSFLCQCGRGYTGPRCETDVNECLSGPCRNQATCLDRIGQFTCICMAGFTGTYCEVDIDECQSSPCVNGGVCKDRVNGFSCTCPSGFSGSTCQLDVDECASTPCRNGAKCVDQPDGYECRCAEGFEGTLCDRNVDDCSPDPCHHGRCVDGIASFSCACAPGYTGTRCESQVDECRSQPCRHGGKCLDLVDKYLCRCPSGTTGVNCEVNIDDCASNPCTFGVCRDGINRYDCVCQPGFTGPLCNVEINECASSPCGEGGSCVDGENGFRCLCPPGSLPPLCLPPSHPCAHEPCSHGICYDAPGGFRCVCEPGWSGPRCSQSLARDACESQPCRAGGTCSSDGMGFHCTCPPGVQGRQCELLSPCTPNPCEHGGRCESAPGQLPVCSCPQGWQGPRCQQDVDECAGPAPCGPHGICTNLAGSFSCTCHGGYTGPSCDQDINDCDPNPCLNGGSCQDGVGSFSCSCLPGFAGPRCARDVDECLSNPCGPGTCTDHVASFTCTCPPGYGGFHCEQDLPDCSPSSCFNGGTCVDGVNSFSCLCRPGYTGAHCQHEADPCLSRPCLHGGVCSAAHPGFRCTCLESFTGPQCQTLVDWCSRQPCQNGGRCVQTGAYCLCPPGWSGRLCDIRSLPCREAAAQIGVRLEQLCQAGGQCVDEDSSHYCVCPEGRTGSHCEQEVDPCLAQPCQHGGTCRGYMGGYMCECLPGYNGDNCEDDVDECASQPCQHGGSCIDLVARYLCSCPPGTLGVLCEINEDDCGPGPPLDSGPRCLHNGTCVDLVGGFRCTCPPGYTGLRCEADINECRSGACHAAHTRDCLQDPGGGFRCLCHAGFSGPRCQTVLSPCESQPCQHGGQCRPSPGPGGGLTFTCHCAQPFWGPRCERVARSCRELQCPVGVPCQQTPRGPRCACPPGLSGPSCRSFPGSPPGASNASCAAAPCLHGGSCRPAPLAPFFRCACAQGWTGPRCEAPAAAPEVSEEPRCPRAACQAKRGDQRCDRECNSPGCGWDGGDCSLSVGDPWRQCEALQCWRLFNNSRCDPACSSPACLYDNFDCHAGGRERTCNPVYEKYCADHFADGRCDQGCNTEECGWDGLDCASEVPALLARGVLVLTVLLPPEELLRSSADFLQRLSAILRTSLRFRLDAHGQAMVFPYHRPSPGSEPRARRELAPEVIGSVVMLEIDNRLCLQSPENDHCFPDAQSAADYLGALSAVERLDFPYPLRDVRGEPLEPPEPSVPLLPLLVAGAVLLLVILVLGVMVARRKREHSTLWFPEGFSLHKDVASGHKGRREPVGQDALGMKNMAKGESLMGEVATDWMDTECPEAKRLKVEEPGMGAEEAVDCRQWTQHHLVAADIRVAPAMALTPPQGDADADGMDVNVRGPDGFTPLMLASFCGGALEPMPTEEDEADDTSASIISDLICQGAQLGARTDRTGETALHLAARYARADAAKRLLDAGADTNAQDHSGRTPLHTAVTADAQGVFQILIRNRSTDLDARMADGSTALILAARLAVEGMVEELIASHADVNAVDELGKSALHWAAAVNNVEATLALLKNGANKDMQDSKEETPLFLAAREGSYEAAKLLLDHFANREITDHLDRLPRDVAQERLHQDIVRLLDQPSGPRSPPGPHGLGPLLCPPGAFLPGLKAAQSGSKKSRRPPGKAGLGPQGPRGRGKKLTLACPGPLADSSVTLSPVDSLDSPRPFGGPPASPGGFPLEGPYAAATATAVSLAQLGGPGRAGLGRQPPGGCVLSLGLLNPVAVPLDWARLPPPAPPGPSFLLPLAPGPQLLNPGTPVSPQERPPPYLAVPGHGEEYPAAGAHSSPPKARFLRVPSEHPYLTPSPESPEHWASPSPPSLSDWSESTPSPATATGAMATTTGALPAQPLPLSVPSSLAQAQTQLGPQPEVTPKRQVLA
Torsin-1A-interacting protein 2 (Homo sapiens), sequence (Q8NFQ8 whole entry, looked up): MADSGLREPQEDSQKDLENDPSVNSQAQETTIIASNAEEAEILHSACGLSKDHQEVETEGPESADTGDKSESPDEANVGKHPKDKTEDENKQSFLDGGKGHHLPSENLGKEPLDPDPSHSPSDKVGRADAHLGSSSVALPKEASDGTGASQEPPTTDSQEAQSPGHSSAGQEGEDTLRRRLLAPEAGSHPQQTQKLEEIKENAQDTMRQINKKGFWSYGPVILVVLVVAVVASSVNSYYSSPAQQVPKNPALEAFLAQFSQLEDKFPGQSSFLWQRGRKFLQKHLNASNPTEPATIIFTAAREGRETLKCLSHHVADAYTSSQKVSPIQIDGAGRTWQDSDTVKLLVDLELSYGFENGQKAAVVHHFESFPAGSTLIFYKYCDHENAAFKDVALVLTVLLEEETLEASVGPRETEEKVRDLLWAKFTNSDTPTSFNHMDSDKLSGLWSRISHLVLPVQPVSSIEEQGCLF

| Compound | composite z-score [1] | z-score [2] | z-score [3] | z-score [4] | composite z-score [5] | z-score [6] | composite z-score [7] | composite z-score [8] | composite z-score [9] | composite z-score [10] | composite z-score [11] | composite z-score [12] | composite z-score [13] | z-score [14] | composite z-score [15] | composite z-score [16] | composite z-score [17] | composite z-score [18] | composite z-score [19] | composite z-score [20] |
| --- | --- | --- | --- | --- | --- | --- | --- | --- | --- | --- | --- | --- | --- | --- | --- | --- | --- | --- | --- | --- |
| CCCCC(CC)C(O)C1C=CC2C(=O)NC(=O)C2N1Nc1ccccn1 (stereo not given) | 1.34 | 0.601 (inactive) | 0.764 (inactive) | 0.722 (inactive) | 2.74 | -0.828 (inactive) | -0.11 | 0.0732 | 1.1 | -0.119 | 0.768 | 0.189 | 0.471 | 1.08 (inactive) | 0.327 | 0.493 | -0.035 | 0.768 | 0.112 | 1.33 |
| COCCOC(=O)N1C(=O)[C@@]2(c3cc(C#CCNC(N)=O)ccc31)[C@H](C(N)=O)[C@H]1C(=O)O[C@H](c3ccccc3)[C@H](c3ccccc3)N1[C@@H]2c1ccc(OCCO)cc1 | 1.55 | 0.517 (inactive) | 0.0121 (inactive) | 1.98 (inactive) | 1.53 | -0.27 (inactive) | -0.0054 | 1.23 | 1.07 | -0.0085 | 1.05 | 0.0301 | 0.721 | 0.731 (inactive) | 0.535 | 0.737 | 0.793 | 1.45 | 0.825 | 1.35 |
| C=C(CCCC)/C(=C/C[C@H](OC(=O)c1ccncc1)c1ccc(CO)o1)c1cc(C(=O)OC)ccc1OC | 1.56 | -0.0643 (inactive) | -1.65 (inactive) | -0.57 (inactive) | 2.12 | 0.171 (inactive) | 0.0123 | 1 | 1.13 | -0.0056 | 1.21 | 0.0946 | -0.125 | 0.84 (inactive) | 0.565 | 1.26 | 0.356 | 0.928 | 0.575 | 0.554 |
| COCCOC(=O)N1C(=O)[C@@]2(c3cc(C#CCCO)ccc31)[C@H](C(=O)N1CCc3cc(OC)c(OC)cc3C1)[C@H]1C(=O)O[C@H](c3ccccc3)[C@H](c3ccccc3)N1[C@@H]2c1ccc(OCCO)cc1 | 1.55 | -1.17 (inactive) | -0.581 (inactive) | 2.59 (inactive) | 2.59 | 1.26 (inactive) | -0.104 | 1.12 | 1.07 | -0.0859 | 1.19 | 0.125 | -0.199 | -0.575 (inactive) | 1.37 | 1.2 | 0.846 | 1.4 | 0.609 | 0.0945 |
| O=C1O[C@@H](c2ccccc2)[C@@H](c2ccccc2)N2[C@@H](c3ccc(O)cc3)[C@]3(C(=O)Nc4ccc(C#CC5=CCCCC5)cc43)[C@@H](C(=O)Nc3nc4ccccc4s3)[C@H]12 | 1.54 | 0.424 (inactive) | 0.015 (inactive) | 0.606 (inactive) | 2.86 | 0.481 (inactive) | 0.455 | 1.04 | 1.04 | 0.127 | 1.61 | 0.307 | -0.0516 | -0.0881 (inactive) | 1.36 | 1.29 | 0.381 | 1.31 | 1.06 | 1.07 |
| COc1ccc(CCNC(=O)[C@@H]2c3ccccc3C(=O)N(Cc3ccccc3)[C@H]2c2ccc(CO)cc2)cc1 | 1.55 | -1.34 (inactive) | -0.586 (inactive) | -0.332 (inactive) | 3.23 | 1.95 (inactive) | 0.06 | 0.107 | 0.233 | -0.0978 | 1.23 | -0.0548 | 0.693 | -0.575 (inactive) | 0.847 | 0.432 | -0.25 | 0.84 | -0.0051 | 0.309 |
| Cc1ccc(-c2cccc(=O)o2)cc1 | -0.0072 | -1.91 (inactive) | -1.56 (inactive) | 1 (inactive) | -0.606 | 0.0307 (inactive) | -0.183 | -0.175 | -0.312 | -0.105 | -0.466 | 0.0694 | -0.0115 | 0.613 (inactive) | -0.1 | -0.39 | 0.115 | 0.483 | 0.184 | 1.35 |
| COc1ccc([Si](C)(C)[C@@H]2[C@@H](CCO)O[C@]3(C(=O)N(Cc4cccc(N5C(=O)COc6ccccc65)c4)c4ccccc43)[C@H]2C)cc1 | 0.896 | 3.01 (inactive) | 1.09 (inactive) | 36.8 (active) | 1.61 | 0.685 (inactive) | -0.124 | -0.142 | 0.528 | -0.0864 | 1.35 | 0.0985 | 0.298 | -1.54 (inactive) | 0.247 | -0.233 | -0.0851 | -0.225 | -0.466 | -0.496 |
| CCCCCCCCCCC(O)C1C=CC2C(=O)NC(=O)C2N1Nc1ccccn1 (stereo not given) | -0.19 | -20 (active) | -16.2 (active) | -2.6 (inactive) | 1.78 | -15.5 (active) | -0.0654 | -0.894 | 0.243 | -0.14 | 1.07 | 0.482 | 0.883 | 0.447 (inactive) | -0.649 | -0.811 | -0.689 | -0.448 | -0.765 | 0.997 |
| COc1ccc(C#Cc2ccc3c(c2)[C@]2(C(=O)N3)[C@H](C(=O)O)[C@H]3C(=O)O[C@H](c4ccccc4)[C@H](c4ccccc4)N3[C@@H]2c2ccc(OCCO)cc2)cc1 | 1.55 | 2.76 (inactive) | -0.0666 (inactive) | 1.08 (inactive) | 2.37 | 2.26 (inactive) | 0.054 | 1 | 1.1 | -0.0433 | 1.48 | 0.192 | 0.296 | -0.825 (inactive) | 0.929 | 0.984 | 0.45 | 0.486 | 0.195 | -0.159 |
